Reference: the supplement of paper PMC12350171
Counter-ions that a name gives are not always drawn. Values without a mark were called inactive.

Key:
Details in all cases: 20 µM
[1] = test system: Haemophilus parainfluenzae; test: growth AUC normalised to DMSO control (fraction of control); higher = less growth inhibition, active = hit call of the paper
How it was run: (§1)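 After two anaerobic passages, pathogens were added at a starting OD578 of 0.01 to pre-reduced mGAM plates holding compound at 20 μM with 1% DMSO; hemin and NAD were supplemented for Haemophilus parainfluenzae. Sealed with breathable membranes, plates were read at OD578 hourly for 24 h, in three biological replicates. The trapezoidal rule, applied up to the exponential-to-stationary transition, gave the growth-curve AUC, which was normalised to DMSO controls on the same plate.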

Shigella flexneri = test: as above
How it was run: as §1

Vibrio cholerae = test: as above
How it was run: as §1

[2] = test system: Yersinia pseudotuberculosis; test: as above
How it was run: as §1

P. vulgatus RND KO = test: growth AUC normalised to DMSO control (median) (fraction of control); higher = less growth inhibition, active = hit call of the paper
How it was run: (§2)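 Anaerobic growth was tracked hourly at OD578 for 24 h in 96-well plates of mGAM seeded at OD578 0.01 with each approved-drug library compound at 20 μM and 1% DMSO. Strains had first been passaged twice overnight without oxygen. Three biological replicates were run. The reported median is the area under the curve, calculated by the trapezoidal rule on curves truncated at entry into stationary phase and normalised to vehicle wells on the same plate.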

P. vulgatus WT = test: as above
How it was run: as §2

[3] = test system: S. enterica typhimurium WT; test: as above
How it was run: as §2

[4] = test system: S. enterica typhimurium tolC KO; test: as above
How it was run: as §2

[5] = test system: Salmonella enterica typhimurium; test: growth AUC normalised to DMSO control (fraction of control); higher = less growth inhibition, active = hit call of the paper
How it was run: as §1
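Throughout, for growth AUC normalised to DMSO control (median): active when median AUC fell below 0.1.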

Row | Structure (SMILES) | growth AUC normalised to DMSO control [1] | growth AUC normalised to DMSO control (Shigella flexneri) | growth AUC normalised to DMSO control (Vibrio cholerae) | growth AUC normalised to DMSO control [2] | growth AUC normalised to DMSO control (P. vulgatus RND KO) | growth AUC normalised to DMSO control (P. vulgatus WT) | growth AUC normalised to DMSO control [3] | growth AUC normalised to DMSO control [4] | growth AUC normalised to DMSO control [5]
1 | CC(N)C(O)c1ccccc1 (configuration not stated) [Phenylpropanolamine hydrochloride] | 1.07 | 1.03 | 1.01 | 0.972 | 1.03 | 1.02 | 1.01 | 1.01 | –
2 | CCCCCC[C@H]1C(=O)O[C@H](C)[C@H](NC(=O)c2cccc(NC=O)c2O)C(=O)O[C@@H](C)[C@@H]1OC(=O)CC(C)C [Antimycin A] | – | – | – | – | 1.03 | 1.05 | 1.01 | 1.01 | –
3 | Nc1nc(N)nc(NC2CC2)n1 [Cyromazine] | – | – | – | – | 0.998 | 1.01 | 1 | 0.988 | –
4 | C=C[C@H]1CN2CC[C@H]1C[C@H]2[C@H](OC(=O)OCC)c1ccnc2ccc(OC)cc12 [Quinine ethyl carbonate] | – | – | – | – | 1.01 | 1 | 0.996 | 0.969 | –
5 | CC(C)C[C@H](CN)CC(=O)O [Pregabalin] | – | – | – | – | 0.971 | 0.976 | 0.991 | 0.989 | –
6 | C=CC[C@]1(O)CC[C@H]2[C@@H]3CCC4=CCCC[C@@H]4[C@H]3CC[C@@]21C [Allylestrenol] | – | – | – | – | 0.959 | 0.925 | 1.02 | 1.01 | –
7 | CC[C@@]1([C@@H]2O[C@@H]([C@H]3O[C@@](O)(CO)[C@H](C)C[C@@H]3C)C[C@@H]2C)CC[C@H]([C@]2(C)CC[C@]3(C[C@H](O)[C@@H](C)[C@@H]([C@@H](C)[C@@H](OC)[C@H](C)C(=O)O)O3)O2)O1 [Monensin sodium salt] | – | – | – | – | 0.261 | 0.305 | 1 | 0.856 | –
8 | N#Cc1nn(-c2c(Cl)cc(C(F)(F)F)cc2Cl)c(N)c1[S+]([O-])C(F)(F)F (configuration not stated) [Fipronil] | – | – | – | – | 0.985 | 0.906 | 1.01 | 0.903 | –
9 | C[C@]12C/C(=C/O)C(=O)C[C@@H]1CC[C@@H]1[C@@H]2CC[C@@]2(C)[C@H]1CC[C@]2(C)O [Oxymetholone] | – | – | – | – | 0.918 | 1 | 1.01 | 0.956 | –
10 | CN(C)[C@@H]1C(=O)C(C(N)=O)=C(O)[C@@]2(O)C(=O)C3=C(O)c4c(O)cccc4[C@@](C)(O)[C@H]3C[C@@H]12 [Tetracycline hydrochloride] | 0.0479 (active) | 0.0389 (active) | 0.0365 (active) | 0.0501 (active) | 0.0124 (active) | 0.013 (active) | 0.0084 (active) | 0.00234 (active) | 0.00376 (active)
11 | Oc1ccc(Cl)cc1Cc1cc(Cl)ccc1O [Dichlorophen] | – | – | – | – | 0.641 | 0.442 | 0.915 | 0.00799 (active) | –
12 | c1ccc2c(c1)Nc1ccccc1S2 [Phenothiazine] | – | – | – | – | 1.01 | 1.01 | 0.972 | 0.945 | –
13 | C[N+]1(C)CCCC(OC(=O)C(O)(c2ccccc2)c2ccccc2)C1 (configuration not stated) [Mepenzolate bromide] | 0.915 | 0.986 | 0.947 | 1 | 1.02 | 1.05 | 1.01 | 0.996 | 1.01
14 | CCC1(c2ccc(N)cc2)CCC(=O)NC1=O (configuration not stated) [Glutethimide, para-amino] | 1.04 | 1 | 1.04 | 0.988 | 1.02 | 1.04 | 1.02 | 0.993 | 1.01
15 | CN1[C@@H]2CC[C@H]1C[C@@H](OC1c3ccccc3CCc3ccccc31)C2 [Deptropine citrate] | 0.95 | 0.971 | 0.926 | 0.965 | 0.941 | 0.945 | 0.994 | 0.942 | 0.993
16 | C[C@]12C=CC(=O)C=C1CC[C@@H]1[C@@H]2CC[C@@]2(C)[C@H]1CC[C@]2(C)O [Methandrostenolone] | – | – | – | – | 0.996 | 0.998 | 1.01 | 0.982 | –
17 | NC(=O)OCCCc1ccccc1 [Phenprobamate] | – | – | – | – | 1.01 | 1.02 | 0.989 | 0.991 | –
